# G9a block = qHTS Assay for Inhibitors of Histone Lysine Methyltransferase G9a; G9a H3K9 monomethylation, AlphaScreen, 2 h; Potency, µM (titrated, usually from 102 µM), usual class: inhibitors; 8.8% of 350,000 active; AID 504332, 2011; also: nearly all actives have a fitted effect of over 75% in size
#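 Methyltransferase reactions run at room temperature for 2 h (20 nM enzyme, 500 nM biotin-H3K9 peptide, 20 uM SAM) after a 15 min compound preincubation; product detected by AlphaScreen beads and anti-H3K9me1 antibody.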
# L3MBTL1 block = qHTS Assay for the Inhibitors of L3MBTL1; Lethal(3)malignant brain tumor-like protein 1 (Homo sapiens), Q9Y468; AlphaScreen L3MBTL1–H3K9me1 peptide binding; Potency, µM (series often up to 57.1 µM), actives largely listed as inhibitors; 0.66% of 230,000 active; AID 485360, 2010; also: nearly all actives have a fitted effect of over 60% in size
# Target sequence (Q9Y468 whole entry, looked up): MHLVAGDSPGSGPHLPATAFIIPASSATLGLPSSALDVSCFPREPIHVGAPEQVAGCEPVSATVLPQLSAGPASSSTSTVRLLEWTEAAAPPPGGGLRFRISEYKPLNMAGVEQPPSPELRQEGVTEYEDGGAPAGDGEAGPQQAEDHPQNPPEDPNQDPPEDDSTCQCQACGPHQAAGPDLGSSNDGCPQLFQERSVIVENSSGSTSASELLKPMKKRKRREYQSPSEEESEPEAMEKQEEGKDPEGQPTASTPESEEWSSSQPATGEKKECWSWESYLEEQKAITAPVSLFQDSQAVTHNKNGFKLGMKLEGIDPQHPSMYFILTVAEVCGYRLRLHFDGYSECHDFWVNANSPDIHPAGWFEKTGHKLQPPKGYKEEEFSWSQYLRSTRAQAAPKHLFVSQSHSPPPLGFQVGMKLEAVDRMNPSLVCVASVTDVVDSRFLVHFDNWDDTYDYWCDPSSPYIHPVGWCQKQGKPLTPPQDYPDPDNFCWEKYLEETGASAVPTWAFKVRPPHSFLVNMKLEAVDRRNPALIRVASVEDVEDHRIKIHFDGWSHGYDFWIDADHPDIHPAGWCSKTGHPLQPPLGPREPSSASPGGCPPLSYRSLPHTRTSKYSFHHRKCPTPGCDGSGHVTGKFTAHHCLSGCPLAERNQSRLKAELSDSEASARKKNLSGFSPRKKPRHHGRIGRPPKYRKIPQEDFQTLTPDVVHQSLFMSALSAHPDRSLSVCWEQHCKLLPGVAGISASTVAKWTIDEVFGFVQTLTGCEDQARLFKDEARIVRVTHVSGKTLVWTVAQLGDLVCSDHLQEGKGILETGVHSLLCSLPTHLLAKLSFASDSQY
#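 AlphaScreen assay: L3MBTL1 (50 nM final) was preincubated 30 min at room temperature with biotinylated H3(1-15)K9me1 peptide (75 nM final), then 30 min with library compounds; streptavidin donor and nickel chelate acceptor beads (10 ug/mL final) added, 30 min dark.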
# HP1b chromo inh = HTS for Inhibitors of HP1-beta Chromodomain Interactions with Methylated Histone Tails; Chromobox protein homolog 1 (Homo sapiens), P83916; AlphaScreen HP1-beta / biotin-H3K9me3 peptide binding; Potency, µM (top dose mostly 114 µM), hits mostly inhibitors; 0.56% of 390,000 active; AID 540317, 2011; also: nearly all actives have a fitted effect of over 70% in size
#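 HP1-beta protein (50 nM final) preincubated 30 min at room temperature with biotinylated H3(1-18)K9me3 peptide (50 nM) in PBS pH 7.4, 0.01% Tween-20, then compound added for 30 min. AlphaScreen streptavidin donor/nickel chelate acceptor beads (10 ug/mL final), 30 min dark, luminescence read.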
# JMJD2A Tudor inh = qHTS Assay for Inhibitors of JMJD2A-Tudor Domain | 4.4% of 390,000 active | AlphaScreen JMJD2A-Tudor / H3K4me3 peptide binding | Lysine-specific demethylase 4A (Homo sapiens), O75164 | Potency, µM (doses to about 114 µM), actives largely listed as inhibitors; also: nearly all actives have a fitted effect of over 50% in size
# BAZ2B inh = qHTS Assay for Inhibitors of BAZ2B; AlphaScreen BAZ2B-H3K14Ac peptide displacement; AID 504333, 2011; Potency, µM (top dose mostly 114 µM), actives largely listed as inhibitors; Bromodomain adjacent to zinc finger domain protein 2B (Homo sapiens), Q9UIF8; 4.4% of 360,000 active; also: nearly all actives have a fitted effect of over 60% in size
#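 AlphaScreen displacement of biotin-H3(5-23)K14Ac peptide (50 nM final) from BAZ2B (50 nM final) in PBS pH 7.4, 0.01% Tween-20; complex preformed 30 min RT, then compounds (top 110 uM) 30 min RT, beads 20 min dark.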
# Sfp inh = qHTS Assay for Inhibitors of Bacillus subtilis Sfp phosphopantetheinyl transferase (PPTase) | 3.5% of 310,000 active | Biochemical Sfp PPTase activity, qHTS | AID 1490, 2009 | Potency, µM, most hits filed as inhibitors;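 also: the enzyme is Sfp with the accession as filed and its product quenches rhodamine fluorescence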
#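 After 15 min at room temperature with compound, 15 nM Sfp received 5 uM rhodamine-CoA plus 12.5 uM BHQ-2-ybbR (50 mM Hepes pH 7.6, 10 mM MgCl2). Rate came from the fluorescence difference over 30 min, ex 525/em 598 nm.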
# Numbers stand for hits; . = inactive; ? = inconclusive; / = not tested or not shown; ! = not confirmed by another sample; [ ] = remark or other dose. Rows were chosen to be rich in hits. Some 12% of all compounds tested hit in one or more screens of this group. Calls follow the shape of the dose curve; as a rule, active = well fitted curve in the direction sought with a large enough effect; inconclusive = small, poorly fitted or top-dose-only effect, or another doubt; inactive = no such curve, though single readings can be large; an effect the other way counts as inactive or inconclusive.
SMILES,G9a block,L3MBTL1 block,HP1b chromo inh,JMJD2A Tudor inh,BAZ2B inh,Sfp inh
Cc1ccccc1NC(=O)Cc1nnc(SCC(=O)Nc2ccccc2)n1C,.,.,.,.,.,.
N=c1nc(SCCC(=O)O)ss1,11µM,.,.,.,.,?
Cc1[nH]c(=S)[nH]c(=O)c1CCC1OCCO1,?,/,.,.,.,79µM
CCOc1ccc(/C(O)=C2/C(=O)C(=O)N(CCN(C)C)C2c2ccccc2)cc1Cl (stereo not given),.,.,.,.,.,.
C=CC1=C(C(=O)O)N2C(=O)C(NC(=O)/C(=N\O)c3csc(N)n3)C2SC1 (stereo not given),.[2.33 µM],/,/,/,/,.
CCOC(=O)c1cnc2c(Cl)c(Cl)ccc2c1Nc1ccc(N(C)C)cc1,?,/,.,?,.,/
FC(F)(F)c1cccc(NCc2n[nH]c(=S)n2C2CCCCC2)c1,28µM,.,.,?,?,.
COc1ccc(Nc2c(-c3ccco3)nc3ccc(C)cn23)cc1,.,/,.,.,.,.
CCc1nn(CC(=O)NCCCOC)c(=O)c2cc3ccccc3n12,.,/,.,.,.,/
Cc1ccc2sc(N(CCN(C)C)C(=O)c3ccc(S(=O)(=O)N4CC(C)OC(C)C4)cc3)nc2c1C (stereo not given),50µM,/,.,?,?,.
CC(C)(C)NC(=O)C[C@H]1C[C@H](C(=O)N2CCCCC2)[C@@]2(C)c3[nH]c4cc(-c5ccco5)ccc4c3CCN2C1=O,/,.,.,50.1µM,/,/
CC(=O)Nc1scc(-c2ccccc2)[n+]1-c1ccc(C)cc1,50µM,/,.,.,?,.
Cc1cc(=O)oc2c(C)c(OCC(=O)Nc3cccnc3)ccc12,.,/,.,.,.,.
CCOC(=O)/C(=N\Nc1cc(Cl)ccc1Cl)N1CC(C)OC(C)C1 (stereo not given),.[12.7 µM],/,.,.,.,.
OC(CNC1CCCCC1)COCCOc1ccc(Br)cc1 (stereo not given),.,.,.,.,.,.
COc1cccc(-c2ccc(NC(=O)C3CCCN(Cc4ccc(CO)o4)C3)cc2)c1 (stereo not given),.,/,.,.,?,.
COc1cccc(CNS(=O)(=O)c2ccccc2Br)c1OC,/,/,.,79µM,/,/
CC1(C)N=C(c2ccccc2)C(c2ccccc2)=N1,/,/,.,.,/,/
COc1ccccc1-n1cnnc1SCC(=O)Nc1nc(C)c(Cl)cc1Cl,.,.,.,.,.,.
COc1ccccc1N1CCN(C2CCN(C(=O)COc3ccccc3)CC2)CC1,10µM,.,.,.,50µM,.
Cc1cccc(NC(=O)CN2C(=O)CSc3ccc(S(=O)(=O)N4CCCC4)cc32)c1C,.,/,.,.,.,/
COc1ccc(N/N=C(/C#N)S(=O)(=O)c2nsc(C)c2C#N)cc1,?,/,.,?,?,.
Cc1cccc(NC(=O)CSc2nnc(-c3ccco3)c(-c3ccco3)n2)c1,8.9µM,?,?,40µM,50µM,7.9µM
COCCN(CCOC)c1ncc(Cl)c(C(=O)c2c(C)cc3ccccn23)n1,40µM,.,.,.,.,.
Cc1cccc(NC(=O)CSc2c(C)cnc3c2c(=O)n(C)c(=O)n3C)c1C,.,/,.,.,.,/
SMILES,G9a block,L3MBTL1 block,HP1b chromo inh,JMJD2A Tudor inh,BAZ2B inh,Sfp inh
COc1ccccc1N1CCN(/N=C/C=C\c2ccccc2[N+](=O)[O-])CC1,8.91µM,?,14.1µM,22.4µM,12.6µM,.
O=C(CSc1nnc(-c2ccc(O)cc2)n1Cc1ccco1)c1ccccc1,50µM,/,.,.,.,?
O=C(CN(Cc1ccco1)C(=O)CNS(=O)(=O)c1ccccc1)NCc1ccccc1,.[12.7 µM],.,.,.,.,.
COc1ccccc1N1CCN(C(=O)C2CCN(C(=O)c3ccccc3Cl)CC2)CC1,/,/,.,.,.,.
COc1ccc(NC(=O)c2ccc(-c3ccc(-c4noc(C)n4)cc3C)cc2)cc1N1CCN(C)CC1,25µM,.,?,45µM,35µM,32µM
CCNc1cc(N2CCN(C3CCCCC3)CC2)c2noc3c2c1C(=O)c1ccccc1-3,?,/,?,50.1µM,35.5µM,/
COc1ccccc1-c1cccc([C@@H]2C[C@H]3[C@H](CON3C)CN2C)c1,/,/,.,.,/,/
Cn1c(CC(=O)Nc2ccc(Cl)c(Cl)c2)nnc1SCC(=O)N1CCN(c2ccccc2)CC1,.,.,.,.,.,.
COc1ccc(Cn2ccnc2)cc1Br,?,/,.,?,50µM,?
Cc1ccccc1OCCC(=O)OCC(=O)N(C)c1c(N)n(Cc2ccccc2)c(=O)[nH]c1=O,45µM,/,.,.,.,.
COC(=O)CSc1nnc(-c2ccccn2)n1Cc1ccco1,?,.,.,.,.,.
O=C(CS(=O)(=O)c1ccccc1)Nc1nnc(C(F)(F)F)s1,?,/,.,.,.,.
COc1cc(OC)c(C2CC(=O)N3CN(c4ccc(C)cc4)CSC3=C2C#N)cc1OC (stereo not given),.[2.33 µM],.,?,4.5µM,?,5µM
Cc1ccc(C)c(NCC(=O)NNC(=S)Nc2ccccc2)c1,22.4µM,.,.,.,.,.
COC(=O)Nc1sc(C(=O)N(C)C)c(C)c1C(=O)OC,.[0.0925 µM],.,.,.,.,.
CCC[C@@H](NS(=O)(=O)c1ccc(C)cc1)C(=O)Oc1ccc2c3c(c(=O)oc2c1)CCC3,?,.,.,.,.,.
O=S1(=O)N=C(SCCO)c2ccccc21,79µM,.,.,?,?,.
Cc1cccn2c(=O)c(/C=C3\SC(=S)NC3=O)c(NCCCN3CCOCC3)nc12,12.6µM,.,.,.,.,3.98µM
COC(=O)c1ccc(C2Nc3c(C)cccc3-c3cc(C)nn32)cc1 (stereo not given),.,/,.,.,.,/
Cc1ccc2c(c1)N(C(=O)CSc1nncn1C)C(C)(C)c1ssc(=S)c1-2,14µM,?,.,79µM,/,.
Cn1c(SCC(=O)c2ccc3c(c2)OCCO3)nnc1C(F)(F)F,56.2µM,.,.,.,.,.
Cc1ccc(-n2c(/C=C/c3c(C)n(C)c4ccccc34)nc3ccccc3c2=O)cc1,.,/,.,.,.,/
C/C(=N\Nc1ccc(S(N)(=O)=O)cc1[N+](=O)[O-])c1ccccc1O,.,.,.,.,.,.
Cc1ccc(C(=O)Nc2ccc(O)cc2C(=O)O)cc1,.,/,.,?,.,.
Cc1ccccc1C(=O)NCCCNC(=O)c1ccccn1,50µM,/,.,.,.,.
CCCCN(C(=O)c1ccc2c(c1)OCO2)c1c(N)n(CCCC)c(=O)[nH]c1=O,.,.,.,.,.,/
COc1ccc(CCC(C)NCc2ccccc2OC)cc1 (stereo not given),.,/,.,.,.,.
COC(=O)c1ccccc1NC(=O)c1nc(-c2ccc(Cl)cc2)n2c1CCCCC2,.,/,.,.,.,/

# Assay outcomes from PubChem BioAssay.
